Inconclusive results are not listed. Activity calls are given as the source filed them. Unless noted, calls follow the shape of the dose curve; as a rule, active = well fitted curve in the direction sought with a large enough effect in the repeat runs; inconclusive = weak or mixed curves; inactive = no such curve, though single readings can be large; an effect the other way counts as inactive or inconclusive.
Experiments:
[1] = A CellTox Green Cytotoxicity Assay to monitor cytotoxicity in HepG2 cells - 0 hour (AID 1224882); also: nearly all actives have a fitted effect of over 35% in size
Method in brief: (§1)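 Nonlytic assay: viable cells exclude the dye, so fluorescence scales with cell death. HepG2 at 600 cells/well, compounds added after 5 h, signal read across 40 h.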

[2] = A CellTox Green Cytotoxicity Assay to monitor cytotoxicity in HepG2 cells - 32 hour (AID 1224883); also: nearly all actives have a fitted effect of over 50% in size
Method in brief: as §1

[3] = A CellTox Green Cytotoxicity Assay to monitor cytotoxicity in HEK293 cells - 8 hour (AID 1224884); also: nearly all actives have a fitted effect of over 35% in size
Method in brief: (§2)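 Seeding of HEK293 cells together with cytotoxicity dye preceded a 5 h incubation at 37 C/5% CO2. Test compounds in DMSO were then added and fluorescence monitored across 40 h.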

[4] = qHTS RealTime-Glo MT Cell Viability Assay in HepG2 cells - 16 hour (AID 1224885); also: nearly all actives have a fitted effect of over 50% in size; also: potency is read from the fitted curve at half-maximal effect
Method in brief: (§3)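 qHTS, HepG2, 600 cells/well, RealTime-Glo (NanoLuc + prosubstrate) added with cells; 5 h preincubation; DMSO compound addition; 37 C; luminescence at 0/8/16/24/32/40 h.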

[5] = A CellTox Green Cytotoxicity Assay to monitor cytotoxicity in HEK293 cells - 16 hour (AID 1224888); also: nearly all actives have a fitted effect of over 35% in size
Method in brief: as §2

[6] = qHTS RealTime-Glo MT Cell Viability Assay in HepG2 cells - 0 hour (AID 1224889); also: nearly all actives have a fitted effect of over 50% in size; also: potency is read from the fitted curve at half-maximal effect
Method in brief: as §3

[7] = A CellTox Green Cytotoxicity Assay to monitor cytotoxicity in HepG2 cells - 8 hour (AID 1224890); also: nearly all actives have a fitted effect of over 45% in size
Method in brief: as §1

[8] = qHTS assay to identify small molecule antagonists of the estrogen receptor alpha (ER-alpha) signaling pathway using the BG1 cell line in the presence of 0.1 nM 17-beta-estradiol - cell viability counter screen (AID 1259241); also: nearly all actives have a fitted effect of over 40% in size
Method in brief: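 VM7Luc4E2 cells (endogenous ER-alpha, 4×ERE-luciferase), hormone-starved 5 days in charcoal-stripped FBS, were treated with compounds plus 0.1 nM 17beta-estradiol for 22 hr at 37C; viability read in same wells as CellTiter-Fluor live-cell protease fluorescence.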

[9] = qHTS assay to identify small molecule antagonists of the androgen receptor (AR) signaling pathway using the MDA cell line in the presence of 0.5 nM R1881 - cell viability counter screen (AID 1259242); also: nearly all actives have a fitted effect of over 45% in size
Method in brief: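 R1881 at 0.5 nM final stimulated MDA-kb2 cells during 16 hr compound treatment at 37C. Cytotoxicity read: CellTiter-Fluor fluorescence after 30 min.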

[10] = target: Estrogen receptor (Homo sapiens) (UniProt P03372); assay: qHTS assay to identify small molecule antagonists of the estrogen receptor alpha (ER-alpha) signaling pathway using the BG1 cell line in the presence of 0.1 nM 17-beta-estradiol (AID 1259244); also: nearly all actives have a fitted effect of over 50% in size
Method in brief: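 VM7Luc4E2; 4xERE-luciferase; 0.1 nM E2 final; 22 h co-incubation, 37C; ONE-Glo luminescence after 30 min at room temperature.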

[11] = qHTS assay to identify small molecule phospholipidosis (PLD) inducers (AID 1259344; active = well fitted curve in the direction sought with a large enough effect; an effect the other way counts as inactive or inconclusive)
Method in brief: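 HepG2 cells on collagen I, attached 4 h at 37 C, were co-treated with compound and LipidTOX Red dye for 24 h at 37 C, then fixed with paraformaldehyde plus Hoechst 33342 and imaged by high-content microscopy for phospholipid accumulation.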

[12] = qHTS assay to identify small molecule HDAC inhibitors (AID 1259364);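 also: wild-type HCT-116 cells with endogenous class I/II HDAC activity; top concentration of the series differs between compounds; nearly all actives have a fitted effect of over 45% in size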
Method in brief: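 Relative class I and II HDAC activity is taken from the luminogenic signal in HCT-116 cells, with compound exposure 2 hr and reagent development 30 min at room temperature.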

[13] = qHTS assay to identify small molecule HDAC inhibitors - cell viability counter screen (AID 1259365)
Method in brief: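 Wild-type HCT-116 cells were seeded at 1,500 per well, incubated overnight at 37 C, then exposed to compounds in DMSO for 2hr. Viability was read by CellTiter-Glo luminescence after 30min at room temperature.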

[14] = qHTS assay to identify small molecule agonists of the sonic hedgehog signaling (Shh) pathway - cell viability counter screen (AID 1259366); also: nearly all actives have a fitted effect of over 50% in size; also: potency is read from the fitted curve at half-maximal effect
Method in brief: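 NIH/3T3-derived 3T3 Gli1-Luc cells (stable Gli1-responsive firefly luciferase reporter) were seeded, rested 4 hr at 37 C/5% CO2, then exposed to compounds in DMSO for 24 hr; viability was read by CellTiter-Fluor fluorescence in the same wells.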

[15] = qHTS assay to identify small molecule antagonists of the sonic hedgehog signaling (Shh) pathway - cell viability counter screen (AID 1259367); also: nearly all actives have a fitted effect of over 55% in size; also: potency is read from the fitted curve at half-maximal effect
Method in brief: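 NIH/3T3-derived Gli1-Luc reporter cells (2,000 per well) rested 4 hr at 37 C, then received DMSO compounds plus conditioned medium. After 23 hr of treatment, CellTiter-Fluor was added for 1 hr at 37C and fluorescence read.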

[16] = qHTS assay to identify small molecule agonists of the sonic hedgehog signaling (Shh) pathway (AID 1259368; calls by dose curve; also: series mostly up to about 92 µM; nearly all actives have a fitted effect of over 15% in size)
Method in brief: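 Mouse fibroblast (NIH/3T3) reporter cells with stably integrated Gli1-Luc were treated 24 hr with compound; firefly luciferase luminescence served as the read-out.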

[17] = qHTS assay to identify small molecule antagonists of the sonic hedgehog signaling (Shh) pathway (AID 1259369; calls by dose curve; also: nearly all actives have a fitted effect of over 45% in size; also: potency is read from the fitted curve at half-maximal effect)
Method in brief: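 Conditioned medium drives Shh signalling in 3T3Gli1-Luc cells; compounds in DMSO co-applied, 24hr at 37 C, then luciferase luminescence.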

[18] = target: Androgen receptor (Homo sapiens) (UniProt P10275); assay: qHTS assay to identify small molecule antagonists of the androgen receptor (AR) signaling pathway using the MDA cell line in the presence of 0.5 nM R1881 (AID 1259243); also: nearly all actives have a fitted effect of over 50% in size
Method in brief: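 We exposed MDA-kb2 cells to compounds under 0.5 nM R1881 stimulation for 16 hr at 37C and quantified MMTV-driven luciferase by luminescence.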

[19] = qHTS RealTime-Glo MT Cell Viability Assay in HEK293 cells - 8 hour (AID 1224887)
Method in brief: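 Tox21 screen in HEK293 using RealTime-Glo MT chemistry, with cells and reagent co-dispensed. Luminescence proportional to viable cell number was captured at intervals during 40 h compound exposure at 37 C.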
% is scaled to controls: 0 for no effect and ±100 for the full control effect.

Androgen receptor (Homo sapiens), sequence (P10275 whole entry, looked up): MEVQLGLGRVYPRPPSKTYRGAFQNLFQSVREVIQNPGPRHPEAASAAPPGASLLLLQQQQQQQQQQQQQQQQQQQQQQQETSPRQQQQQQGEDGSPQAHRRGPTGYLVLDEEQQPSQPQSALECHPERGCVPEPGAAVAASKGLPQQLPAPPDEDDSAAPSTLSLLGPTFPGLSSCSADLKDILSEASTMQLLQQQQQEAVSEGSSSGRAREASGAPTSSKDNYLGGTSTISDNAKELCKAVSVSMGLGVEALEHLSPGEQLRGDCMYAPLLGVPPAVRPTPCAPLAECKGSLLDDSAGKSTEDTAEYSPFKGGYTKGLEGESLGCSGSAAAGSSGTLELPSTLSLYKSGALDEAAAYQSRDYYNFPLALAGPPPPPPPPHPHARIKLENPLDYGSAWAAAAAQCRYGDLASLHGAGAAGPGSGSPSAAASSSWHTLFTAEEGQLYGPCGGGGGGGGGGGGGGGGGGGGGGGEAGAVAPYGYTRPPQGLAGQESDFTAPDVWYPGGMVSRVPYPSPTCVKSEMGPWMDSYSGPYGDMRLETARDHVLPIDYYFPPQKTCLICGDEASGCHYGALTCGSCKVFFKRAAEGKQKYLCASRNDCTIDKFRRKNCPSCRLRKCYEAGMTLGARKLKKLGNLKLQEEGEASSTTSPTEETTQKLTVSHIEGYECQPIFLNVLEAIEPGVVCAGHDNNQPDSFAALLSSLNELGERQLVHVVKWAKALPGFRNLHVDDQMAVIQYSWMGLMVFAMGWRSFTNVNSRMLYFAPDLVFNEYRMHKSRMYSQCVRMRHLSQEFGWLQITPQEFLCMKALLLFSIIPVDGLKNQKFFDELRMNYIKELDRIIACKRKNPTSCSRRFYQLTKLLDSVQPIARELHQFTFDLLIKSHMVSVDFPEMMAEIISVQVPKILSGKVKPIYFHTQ
Estrogen receptor (Homo sapiens), sequence (P03372 whole entry, looked up): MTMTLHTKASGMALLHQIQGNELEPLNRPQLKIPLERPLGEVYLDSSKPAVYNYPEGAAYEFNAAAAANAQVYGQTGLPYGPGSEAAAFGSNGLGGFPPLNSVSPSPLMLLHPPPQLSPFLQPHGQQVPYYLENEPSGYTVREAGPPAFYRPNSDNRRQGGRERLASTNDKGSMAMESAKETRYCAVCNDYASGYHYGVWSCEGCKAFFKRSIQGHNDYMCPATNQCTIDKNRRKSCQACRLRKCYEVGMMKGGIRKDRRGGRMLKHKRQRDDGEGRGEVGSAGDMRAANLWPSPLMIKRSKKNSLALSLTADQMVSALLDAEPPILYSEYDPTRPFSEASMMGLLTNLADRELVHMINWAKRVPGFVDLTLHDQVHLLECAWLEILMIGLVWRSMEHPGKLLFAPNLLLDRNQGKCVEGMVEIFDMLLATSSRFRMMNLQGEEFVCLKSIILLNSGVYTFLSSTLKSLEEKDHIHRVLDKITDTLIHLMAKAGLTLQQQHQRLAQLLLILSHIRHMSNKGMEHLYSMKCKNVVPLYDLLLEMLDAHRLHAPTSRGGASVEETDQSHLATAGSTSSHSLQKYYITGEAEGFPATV

CCC(=O)O[C@]1(C(=O)CCl)[C@@H](C)C[C@H]2[C@@H]3CCC4=CC(=O)C=C[C@]4(C)[C@@]3(F)[C@@H](O)C[C@@]21C
inactive: Potency [1] | Potency [2] | Potency [3] | Potency [4] | Potency [5] | Potency [6] | Potency [7] | Potency [8] | Potency [9] | Potency [10] | Potency [11] | Potency [12] | Potency [13] | Potency [14] | Potency [15] | outcome [16] | Potency [17]

COc1cc2nc(Cl)nc(N)c2cc1OC
inactive: Potency [1] | Potency [2] | Potency [3] | Potency [4] | Potency [6] | Potency [7] | Potency [8] | Potency [9] | Potency [18] | Potency [10] | Potency [12] | Potency [13] | Potency [15] | outcome [16]

C/C(=C(\CCOP(=O)(O)O)SC(=O)c1ccccc1)N(C=O)Cc1cnc(C)nc1N
inactive: cytotoxicity [1] 4.51% [at 6.97 µM] | cytotoxicity increase [2] -0.701% [at 6.97 µM] | cytotoxicity increase [3] -3.85% [at 6.97 µM] | activity change, negative = cytotoxic [4] 1.38% [at 6.97 µM] | activity change, negative = cytotoxicity [19] 3.68% [at 6.97 µM] | activity change [5] -2.42% [at 6.97 µM, stronger effect = higher value] | activity change, negative = cytotoxicity [6] 4.53% [at 6.97 µM] | cytotoxicity increase [7] 0.403% [at 6.97 µM] | activity change, negative = cytotoxicity [8] -4.04% [at 8.39 µM] | viability change, negative = cytotoxic [9] 2.34% [at 8.39 µM] | activity, negative = inhibition [18] 2.6% [at 8.39 µM] | activity change, negative = inhibition [10] 5.19% [at 8.39 µM] | Potency [11] | activity change, negative = inhibition [12] -1.49% [at 8.39 µM] | viability change, negative = cytotoxic [14] -1.58% [at 8.39 µM] | viability change, negative = cytotoxic [15] 0.0493% [at 8.39 µM] | activity change [16] 0.138% [at 8.39 µM] | activity change, negative = inhibition [17] 1.8% [at 8.39 µM]

CCCCc1nc2cccnc2n1Cc1ccc(-c2ccccc2-c2nnn[nH]2)cc1
active: Potency [6] 24.5 µM | Potency [15] 17.2 µM
inactive: Potency [1] | Potency [2] | Potency [3] | Potency [4] | Potency [5] | Potency [7] | Potency [8] | Potency [9] | Potency [10] | Potency [12] | Potency [13] | outcome [16]

O=C(O)c1ccc(S(=O)(=O)O)cc1C(=O)O
inactive: Potency [1] | Potency [2] | Potency [3] | Potency [4] | Potency [5] | Potency [8] | Potency [9] | Potency [10] | Potency [12] | Potency [13] | Potency [14] | Potency [15] | outcome [16] | Potency [17]

CC(C)(COC(=O)c1ccccc1)COC(=O)c1ccccc1
inactive: Potency [1] | Potency [2] | Potency [3] | Potency [4] | Potency [6] | Potency [7] | Potency [8] | Potency [9] | Potency [12] | Potency [14] | Potency [15] | outcome [16] | Potency [17]

CCCCCCCCCCO[C@@H]1O[C@H](CO)[C@@H](O)[C@H](O)[C@H]1O
active: Potency [17] 61.1 µM
inactive: Potency [1] | Potency [2] | Potency [3] | Potency [4] | Potency [19] | Potency [6] | Potency [7] | Potency [8] | Potency [9] | Potency [10] | Potency [12] | Potency [13] | Potency [15] | outcome [16]

Nc1cccc([N+](=O)[O-])c1
inactive: Potency [1] | Potency [2] | Potency [3] | Potency [4] | Potency [19] | Potency [6] | Potency [7] | Potency [8] | Potency [9] | Potency [18] | Potency [10] | Potency [12] | Potency [14] | Potency [15] | outcome [16] | Potency [17]

S=C([S-])NCCNC(=S)[S-].[Mn+2]
inactive: Potency [1] | Potency [2] | Potency [3] | Potency [4] | Potency [5] | Potency [6] | Potency [7] | Potency [8] | Potency [9] | Potency [12] | Potency [13] | outcome [16] | Potency [17]

C=CCOc1ccccc1OCC(O)CNC(C)C (configuration not stated)
inactive: Potency [1] | Potency [2] | Potency [3] | Potency [4] | Potency [19] | Potency [5] | Potency [6] | Potency [7] | Potency [8] | Potency [9] | Potency [10] | Potency [11] | Potency [12] | Potency [13] | Potency [14] | outcome [16] | Potency [17]

CCCCC1=NC2(CCCC2)C(=O)N1Cc1ccc(-c2ccccc2-c2nn[nH]n2)cc1
active: Potency [14] 4.22 µM | Potency [15] 6.68 µM
inactive: Potency [1] | Potency [2] | Potency [3] | Potency [4] | Potency [5] | Potency [6] | Potency [9] | Potency [10] | Potency [11] | Potency [12] | Potency [13] | outcome [16] | Potency [17]

CO[C@@H]1[C@H](OC(=O)/C=C/C=C/C=C/C=C/C(=O)O)CC[C@]2(CO2)[C@H]1[C@@]1(C)O[C@@H]1CC=C(C)C
inactive: Potency [1] | Potency [2] | Potency [3] | Potency [4] | Potency [19] | Potency [5] | Potency [6] | Potency [7] | Potency [8] | Potency [9] | Potency [11] | Potency [12] | Potency [13] | Potency [14] | Potency [15] | outcome [16]

CC(C)C[C@H]1C(=O)N2CCC[C@H]2[C@]2(O)O[C@](NC(=O)[C@@H]3C=C4c5cccc6[nH]c(Br)c(c56)C[C@H]4N(C)C3)(C(C)C)C(=O)N12
inactive: Potency [1] | Potency [2] | Potency [3] | Potency [6] | Potency [7] | Potency [8] | Potency [9] | Potency [11] | Potency [12] | Potency [13] | outcome [16]
active: Potency [4] 13.2 µM | Potency [17] 5.19 µM

CN(C)C(=O)NC1(c2ccccc2)CCN(CC[C@@]2(c3ccc(F)c(F)c3)CN(C(=O)c3ccccc3)CCO2)CC1
inactive: Potency [1] | Potency [2] | Potency [3] | Potency [4] | Potency [5] | Potency [6] | Potency [7] | Potency [8] | Potency [9] | Potency [12] | Potency [13] | outcome [16]

Cn1c(=O)cc(Oc2ccc(F)cc2F)c2cnc(NCC(C)(C)O)nc21
active: Potency [17] 27.3 µM
inactive: Potency [1] | Potency [2] | Potency [3] | Potency [4] | Potency [19] | Potency [5] | Potency [6] | Potency [7] | Potency [8] | Potency [9] | Potency [12] | Potency [13] | Potency [14] | outcome [16]
